This passage reports outcome and AC50 results from PubChem BioAssay (EPA / NIEHS).

Values joined by “and” are separate entries in the source; they are usually repeats but may differ in a detail not shown here. Equal entries are not always repeated. Inconclusive results are not listed. Some compounds were tested as several samples or in several runs, with calls that do not always agree. Active and inactive are the calls of the source. The calls were made as follows, unless noted: active = hit-call score of the fitted dose curve at least 0.9, where 1 is the maximum; inactive = score below 0.9.

The nature of assay [1]: BSK_SAg_PBMCCytotoxicity: PBMC Cytotoxicity Assessment in the BioMAP Diversity Plus: SAg Assay (AID 2283093).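 Also: PBMC viability measured as Alamar Blue reduction fluorescence at 546/580 nm; fitted both ways against DMSO so a hit may be loss or gain of signal.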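 As to AC50: PBMC superantigen activated with SEB plus TSST-1 one hour after compound addition.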 To be noted: primary human HUVEC with PBMC. In short, it runs like this:
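Alamar Blue reduction (6 h, ex/em 546/580 nm) read after 90 h culture of PBMC pre-dosed 1 h then stimulated with SEB plus TSST-1, 20 ng/mL each. Gain or loss of signal fitted relative to DMSO.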

Read-out in assay [2]: Interleukin-8 (IL8), CXCL8 (gene 3576)
Kind of assay: BSK_SAg_IL8: BioMAP Diversity Plus: SAg Assay for Interleukin-8 (IL8) Biomarker Activity (AID 2283094). To be noted: primary human HUVEC with PBMC; actives raise or lower the signal. The method, boiled down:
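HUVEC/PBMC co-culture, 24 h post-dose; IL-8 by ELISA. Gain or loss of signal fitted bidirectionally vs DMSO baseline.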

A short description of assay [3]: BSK_SAg_SRB: Viability Assessment in the BioMAP Diversity Plus: SAg Assay (AID 2283096).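 Also: cells read one day after compound addition; hits may be either gain or loss of signal compared with DMSO.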 To be noted: primary human HUVEC with PBMC. The method, boiled down:
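SRB absorbance at 560 nm served as the viability read-out. Cells (HUVEC plus peripheral blood mononuclear cells) were TCA-fixed and stained 24 h post-dosing; activity fitted in both directions against DMSO controls.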

The target in assay [4] is human CYP19A1, CYP19A1 (gene 1588) (UniProt P11511). The assay can be described thus: NVS_ADME_hCYP19A1: NovaScreen (NVS) CYP450-related Enzyme Activity (ADME) Assay for human CYP19A1 (AID 2283098; active = hit-call score of the fitted dose curve at least 0.9, where 1 is the maximum;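 as to AC50: potency for inhibitors seen as loss of fluorescent enzyme signal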). The method, boiled down: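 Primary testing was in duplicate at a single 10 uM concentration, with actives followed up in concentration-response series. Fluorescence read-out of recombinant enzyme activity at 0.5 h, cell-free. Acetonitrile was the negative-control baseline.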
Chain of human CYP19A1, CYP19A1 (gene 1588) (P11511 whole entry, looked up): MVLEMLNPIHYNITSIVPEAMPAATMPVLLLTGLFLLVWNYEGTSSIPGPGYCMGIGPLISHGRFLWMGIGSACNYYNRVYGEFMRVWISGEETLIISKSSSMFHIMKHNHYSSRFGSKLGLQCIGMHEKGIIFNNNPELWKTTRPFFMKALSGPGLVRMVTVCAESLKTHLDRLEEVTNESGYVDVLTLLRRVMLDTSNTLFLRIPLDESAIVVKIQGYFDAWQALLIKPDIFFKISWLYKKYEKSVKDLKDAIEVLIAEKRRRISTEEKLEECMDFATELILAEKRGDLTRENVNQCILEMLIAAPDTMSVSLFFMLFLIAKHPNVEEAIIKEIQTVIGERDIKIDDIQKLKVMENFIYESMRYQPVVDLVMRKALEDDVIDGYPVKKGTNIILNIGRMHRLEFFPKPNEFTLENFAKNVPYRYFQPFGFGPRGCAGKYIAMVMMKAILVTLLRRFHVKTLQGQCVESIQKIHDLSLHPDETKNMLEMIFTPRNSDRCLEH

The target in assay [5] is human CYP1A1, CYP1A1 (gene 1543) (UniProt P04798). Kind of assay: NVS_ADME_hCYP1A1: NovaScreen (NVS) CYP450-related Enzyme Activity (ADME) Assay for human CYP1A1 (AID 2283100; active = hit-call score of the fitted dose curve at least 0.9, where 1 is the maximum). In short, it runs like this: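 Cell-free fluorescence assay of recombinant human CYP1A1 activity with a specific substrate, read 1 h after dosing. Compounds were screened in duplicate at 10 uM, then hits tested in concentration-response up to 20 uM; acetonitrile served as baseline.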
Chain of human CYP1A1, CYP1A1 (gene 1543) (P04798 whole entry, looked up): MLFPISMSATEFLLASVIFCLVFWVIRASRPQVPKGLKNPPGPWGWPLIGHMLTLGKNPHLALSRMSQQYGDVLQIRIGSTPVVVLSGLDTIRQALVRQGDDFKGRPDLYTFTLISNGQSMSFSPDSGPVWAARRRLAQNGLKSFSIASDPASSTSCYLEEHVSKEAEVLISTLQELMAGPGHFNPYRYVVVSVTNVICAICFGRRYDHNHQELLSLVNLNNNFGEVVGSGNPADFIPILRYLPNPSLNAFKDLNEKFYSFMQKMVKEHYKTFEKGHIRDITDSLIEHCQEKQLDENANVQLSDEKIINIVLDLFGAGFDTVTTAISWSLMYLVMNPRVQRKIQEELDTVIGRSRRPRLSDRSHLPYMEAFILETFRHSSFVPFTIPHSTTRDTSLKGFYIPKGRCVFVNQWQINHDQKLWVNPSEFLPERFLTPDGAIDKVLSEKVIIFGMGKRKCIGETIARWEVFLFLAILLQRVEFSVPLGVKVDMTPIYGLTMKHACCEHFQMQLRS

Assay [6] has as its target human CYP2B6, CYP2B6 (gene 1555) (UniProt P20813). Kind of assay: NVS_ADME_hCYP2B6: NovaScreen (NVS) CYP450-related Enzyme Activity (ADME) Assay for human CYP2B6 (AID 2283101; active = hit-call score of the fitted dose curve at least 0.9, where 1 is the maximum). In short, it runs like this: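 Fluorescence-based enzyme activity of recombinant human CYP2B6, measured 1 h post-dose against acetonitrile vehicle baseline. Screened at a single concentration of 10 uM in duplicate before concentration-response follow-up.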

Assay [7] deals with human CYP1A2, CYP1A2 (gene 1544) (UniProt P05177). Kind of assay: NVS_ADME_hCYP1A2: NovaScreen (NVS) CYP450-related Enzyme Activity (ADME) Assay for human CYP1A2 (AID 2283102; active = hit-call score of the fitted dose curve at least 0.9, where 1 is the maximum;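 as to AC50: potency for inhibition since loss of fluorescence marks reduced CYP1A2 activity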). The method, boiled down: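 Cell-free recombinant human CYP1A2 expressed in insect cells, with fluorogenic substrate; fluorescence intensity read 0.5 h after dosing. Loss of signal relative to acetonitrile baseline scored. Primary screen in duplicate at 10 uM; actives retested in concentration series.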
Chain of human CYP1A2, CYP1A2 (gene 1544) (P05177 whole entry, looked up): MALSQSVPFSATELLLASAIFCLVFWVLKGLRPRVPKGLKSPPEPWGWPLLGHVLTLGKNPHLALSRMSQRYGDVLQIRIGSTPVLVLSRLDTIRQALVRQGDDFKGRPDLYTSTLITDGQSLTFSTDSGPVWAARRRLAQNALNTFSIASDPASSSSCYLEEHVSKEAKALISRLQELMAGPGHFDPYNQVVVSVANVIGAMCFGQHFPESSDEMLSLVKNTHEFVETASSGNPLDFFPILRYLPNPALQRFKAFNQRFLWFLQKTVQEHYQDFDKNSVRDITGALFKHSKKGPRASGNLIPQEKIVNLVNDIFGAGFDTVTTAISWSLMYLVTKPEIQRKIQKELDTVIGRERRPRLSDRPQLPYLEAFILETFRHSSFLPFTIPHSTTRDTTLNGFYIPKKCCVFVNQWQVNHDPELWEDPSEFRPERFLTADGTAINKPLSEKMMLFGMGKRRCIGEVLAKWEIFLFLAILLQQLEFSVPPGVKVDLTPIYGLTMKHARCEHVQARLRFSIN

The target in assay [8] is Cytochrome P450 2C18 (Homo sapiens) (UniProt P33260). Kind of assay: NVS_ADME_hCYP2C18: NovaScreen (NVS) CYP450-related Enzyme Activity (ADME) Assay for human CYP2C18 (AID 2283103). The method, boiled down:
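Enzyme activity measured by fluorescence 0.5 h after compound addition, using recombinant CYP2C18 and a specific substrate. Actives from duplicate 10 uM screening were retested in concentration series (top 20 uM); acetonitrile served as negative baseline.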

The target in assay [9] is human CYP2D6, CYP2D6 (gene 1565) (UniProt P10635). Kind of assay: NVS_ADME_hCYP2D6: NovaScreen (NVS) CYP450-related Enzyme Activity (ADME) Assay for human CYP2D6 (AID 2283107; active = hit-call score of the fitted dose curve at least 0.9, where 1 is the maximum). In short, it runs like this: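 Cell-free assay using recombinant enzyme expressed in insect cells, with fluorescence-intensity readout of enzyme activity 1 hour after chemical dosing. Loss of signal versus acetonitrile negative control indicates inhibition. Primary screen ran in duplicate at 10 uM; actives were retested in concentration series.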
Chain of human CYP2D6, CYP2D6 (gene 1565) (P10635 whole entry, looked up): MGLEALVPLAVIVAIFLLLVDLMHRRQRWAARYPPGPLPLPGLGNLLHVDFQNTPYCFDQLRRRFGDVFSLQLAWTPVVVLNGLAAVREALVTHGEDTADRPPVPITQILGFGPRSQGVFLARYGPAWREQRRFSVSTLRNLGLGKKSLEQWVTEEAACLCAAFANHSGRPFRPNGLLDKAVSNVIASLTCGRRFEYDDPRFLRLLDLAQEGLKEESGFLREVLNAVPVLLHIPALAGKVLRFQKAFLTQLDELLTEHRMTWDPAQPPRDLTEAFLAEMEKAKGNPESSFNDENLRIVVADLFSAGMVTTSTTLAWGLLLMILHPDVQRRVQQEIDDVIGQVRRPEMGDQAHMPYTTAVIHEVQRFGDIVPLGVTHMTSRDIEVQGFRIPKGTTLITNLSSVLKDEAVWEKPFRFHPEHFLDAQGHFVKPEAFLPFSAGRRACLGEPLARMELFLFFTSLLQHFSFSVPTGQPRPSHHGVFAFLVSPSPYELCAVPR

Assay [10] addresses human CYP2C9, CYP2C9 (gene 1559) (UniProt P11712). Kind of assay: NVS_ADME_hCYP2C9: NovaScreen (NVS) CYP450-related Enzyme Activity (ADME) Assay for human CYP2C9 (AID 2283108; active = hit-call score of the fitted dose curve at least 0.9, where 1 is the maximum). In short, it runs like this:
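Fluorescence readout of CYP2C9 activity (SF9-expressed human enzyme) at 0.75 h. The primary screen used 10 uM in duplicate, with concentration-response follow-up for actives; acetonitrile was the negative control.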

For assay [11], the target named is Cytochrome P450 3A4 (Homo sapiens) (UniProt P08684). The assay can be described thus: NVS_ADME_hCYP3A4: NovaScreen (NVS) CYP450-related Enzyme Activity (ADME) Assay for human CYP3A4 (AID 2283110; active = hit-call score of the fitted dose curve at least 0.9, where 1 is the maximum). The method, boiled down: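 Compounds screened in duplicate at 10 uM, with follow-up concentration-response for actives, against insect-cell-expressed recombinant enzyme. Activity read by fluorescence 0.33 h after dosing; loss of signal versus acetonitrile control indicates inhibition.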
Chain of Cytochrome P450 3A4 (Homo sapiens) (P08684 whole entry, looked up): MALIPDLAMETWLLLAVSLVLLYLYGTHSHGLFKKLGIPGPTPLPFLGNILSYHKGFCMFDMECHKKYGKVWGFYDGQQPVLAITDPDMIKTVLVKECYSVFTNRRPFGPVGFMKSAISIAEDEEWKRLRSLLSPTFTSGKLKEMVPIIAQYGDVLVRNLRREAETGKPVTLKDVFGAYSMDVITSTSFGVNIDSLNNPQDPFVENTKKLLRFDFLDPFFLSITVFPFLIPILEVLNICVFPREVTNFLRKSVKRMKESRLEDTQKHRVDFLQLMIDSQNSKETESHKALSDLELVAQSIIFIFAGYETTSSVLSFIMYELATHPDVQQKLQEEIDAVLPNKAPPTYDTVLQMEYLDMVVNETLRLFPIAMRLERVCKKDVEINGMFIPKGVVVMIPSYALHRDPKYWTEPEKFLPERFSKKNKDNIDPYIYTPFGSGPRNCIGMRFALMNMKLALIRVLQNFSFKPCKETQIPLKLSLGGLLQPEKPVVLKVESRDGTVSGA

Assay [12] deals with rat CYP2A1, Cyp2a1 (gene 24894) (UniProt P11711). The assay can be described thus: NVS_ADME_rCYP2A1: NovaScreen (NVS) CYP450-related Enzyme Activity (ADME) Assay for rat CYP2A1 (AID 2283114). In short, it runs like this:
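Cell-free fluorescence enzyme-activity read on recombinant rat CYP2A1, taken 0.75 h post-dosing. Compounds were screened in duplicate at 10 uM, then hits tested in concentration series (max 20 uM); inhibition scored relative to acetonitrile baseline.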

The target of assay [13] is human CYP2A6, CYP2A6 (gene 1548) (UniProt P11509). Kind of assay: NVS_ADME_hCYP2A6: NovaScreen (NVS) CYP450-related Enzyme Activity (ADME) Assay for human CYP2A6 (AID 2283099; active = hit-call score of the fitted dose curve at least 0.9, where 1 is the maximum). In short, it runs like this:
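Cell-free fluorescence readout of recombinant human CYP2A6 expressed in insect cells, read 0.5 h after dosing; loss of signal versus acetonitrile negative control. Primary screen in duplicate at 10 uM; actives re-run in concentration-response up to 20 uM.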

In assay [14] the target is human CYP2J2, CYP2J2 (gene 1573) (UniProt P51589). The assay can be described thus: NVS_ADME_hCYP2J2: NovaScreen (NVS) CYP450-related Enzyme Activity (ADME) Assay for human CYP2J2 (AID 2283106; active = hit-call score of the fitted dose curve at least 0.9, where 1 is the maximum). The method, boiled down: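 Chemicals were first tested at 10 uM in duplicate, and hits meeting criteria such as 30% inhibition were run in singleton concentration series with a 20 uM top concentration. Enzyme activity of recombinant CYP2J2 was measured by fluorescence after 1 h, relative to acetonitrile.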

Assay [15] addresses human CYP2C8, CYP2C8 (gene 1558) (UniProt P10632). The assay can be described thus: NVS_ADME_hCYP2C8: NovaScreen (NVS) CYP450-related Enzyme Activity (ADME) Assay for human CYP2C8 (AID 2283104). The method, boiled down:
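Fluorescence readout of substrate turnover by recombinant CYP2C8 after 0.5 h, baseline acetonitrile. Single-concentration duplicate screen at 10 uM preceded singleton concentration series (max 20 uM) for compounds passing the inhibition threshold.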

Assay [16] concerns the target rat CYP1A2, Cyp1a2 (gene 24297) (UniProt P04799). The assay can be described thus: NVS_ADME_rCYP1A2: NovaScreen (NVS) CYP450-related Enzyme Activity (ADME) Assay for rat CYP1A2 (AID 2283115; active = hit-call score of the fitted dose curve at least 0.9, where 1 is the maximum). In short, it runs like this:
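Primary testing ran in duplicate at 10 uM, with actives re-tested across concentration series. Fluorescence intensity from substrate turnover by recombinant protein, measured 1 hour post-dosing, with signal loss scored against acetonitrile vehicle.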

Chain of human CYP2B6, CYP2B6 (gene 1555) (P20813 whole entry, looked up): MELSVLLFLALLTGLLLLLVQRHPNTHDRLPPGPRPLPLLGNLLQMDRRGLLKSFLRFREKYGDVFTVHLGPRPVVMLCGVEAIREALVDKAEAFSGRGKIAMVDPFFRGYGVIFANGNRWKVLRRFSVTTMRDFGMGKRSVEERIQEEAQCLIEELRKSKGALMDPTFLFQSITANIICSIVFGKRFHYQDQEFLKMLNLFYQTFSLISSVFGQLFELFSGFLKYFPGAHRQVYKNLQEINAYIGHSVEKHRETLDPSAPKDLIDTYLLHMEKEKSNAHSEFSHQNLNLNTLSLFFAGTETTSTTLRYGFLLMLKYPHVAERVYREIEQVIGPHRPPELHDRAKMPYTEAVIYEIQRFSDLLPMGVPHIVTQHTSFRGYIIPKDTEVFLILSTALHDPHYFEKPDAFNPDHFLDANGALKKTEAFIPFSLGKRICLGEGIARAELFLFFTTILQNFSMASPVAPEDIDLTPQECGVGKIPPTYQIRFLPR
Chain of human CYP2C9, CYP2C9 (gene 1559) (P11712 whole entry, looked up): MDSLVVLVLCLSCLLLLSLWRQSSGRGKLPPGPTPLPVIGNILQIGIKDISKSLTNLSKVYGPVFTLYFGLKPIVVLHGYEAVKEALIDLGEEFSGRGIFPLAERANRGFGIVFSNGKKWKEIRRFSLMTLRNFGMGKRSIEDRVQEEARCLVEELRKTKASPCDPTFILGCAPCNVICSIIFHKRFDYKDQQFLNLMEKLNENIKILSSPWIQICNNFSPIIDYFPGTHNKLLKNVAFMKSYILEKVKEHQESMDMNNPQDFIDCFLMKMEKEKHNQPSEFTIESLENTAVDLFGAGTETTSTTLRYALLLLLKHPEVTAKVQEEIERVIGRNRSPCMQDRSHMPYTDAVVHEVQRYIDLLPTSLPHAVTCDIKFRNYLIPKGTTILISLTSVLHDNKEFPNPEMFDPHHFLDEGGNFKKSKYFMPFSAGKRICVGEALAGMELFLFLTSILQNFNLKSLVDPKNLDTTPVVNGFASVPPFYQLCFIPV
Chain of human CYP2C8, CYP2C8 (gene 1558) (P10632 whole entry, looked up): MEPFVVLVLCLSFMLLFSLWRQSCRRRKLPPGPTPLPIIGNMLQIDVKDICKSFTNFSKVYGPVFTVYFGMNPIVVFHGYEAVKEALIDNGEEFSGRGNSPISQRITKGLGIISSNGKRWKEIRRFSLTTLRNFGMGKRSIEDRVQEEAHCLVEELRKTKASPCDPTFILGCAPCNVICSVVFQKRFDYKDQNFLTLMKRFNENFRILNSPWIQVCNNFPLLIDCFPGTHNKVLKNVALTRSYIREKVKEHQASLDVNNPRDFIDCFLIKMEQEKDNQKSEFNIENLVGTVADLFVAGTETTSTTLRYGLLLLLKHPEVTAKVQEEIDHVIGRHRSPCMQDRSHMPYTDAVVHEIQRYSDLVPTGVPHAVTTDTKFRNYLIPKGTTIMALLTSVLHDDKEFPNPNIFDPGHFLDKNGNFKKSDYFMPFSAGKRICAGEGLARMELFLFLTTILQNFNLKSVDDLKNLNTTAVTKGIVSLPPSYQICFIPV
Chain of human CYP2A6, CYP2A6 (gene 1548) (P11509 whole entry, looked up): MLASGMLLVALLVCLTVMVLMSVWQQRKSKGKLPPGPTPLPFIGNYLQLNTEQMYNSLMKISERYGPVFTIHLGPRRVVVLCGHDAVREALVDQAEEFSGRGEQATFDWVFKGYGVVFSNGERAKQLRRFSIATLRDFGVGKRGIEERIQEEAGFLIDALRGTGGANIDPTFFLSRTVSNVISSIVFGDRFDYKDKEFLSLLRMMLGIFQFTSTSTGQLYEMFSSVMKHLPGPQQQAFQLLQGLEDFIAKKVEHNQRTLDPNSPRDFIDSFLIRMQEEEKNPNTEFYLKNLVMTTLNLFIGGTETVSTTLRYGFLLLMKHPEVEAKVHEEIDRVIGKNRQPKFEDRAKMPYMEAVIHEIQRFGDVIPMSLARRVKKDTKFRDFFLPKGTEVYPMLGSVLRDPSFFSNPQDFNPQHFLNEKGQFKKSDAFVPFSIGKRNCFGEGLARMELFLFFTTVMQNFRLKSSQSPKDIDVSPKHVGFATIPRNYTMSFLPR
Chain of rat CYP2A1, Cyp2a1 (gene 24894) (P11711 whole entry, looked up): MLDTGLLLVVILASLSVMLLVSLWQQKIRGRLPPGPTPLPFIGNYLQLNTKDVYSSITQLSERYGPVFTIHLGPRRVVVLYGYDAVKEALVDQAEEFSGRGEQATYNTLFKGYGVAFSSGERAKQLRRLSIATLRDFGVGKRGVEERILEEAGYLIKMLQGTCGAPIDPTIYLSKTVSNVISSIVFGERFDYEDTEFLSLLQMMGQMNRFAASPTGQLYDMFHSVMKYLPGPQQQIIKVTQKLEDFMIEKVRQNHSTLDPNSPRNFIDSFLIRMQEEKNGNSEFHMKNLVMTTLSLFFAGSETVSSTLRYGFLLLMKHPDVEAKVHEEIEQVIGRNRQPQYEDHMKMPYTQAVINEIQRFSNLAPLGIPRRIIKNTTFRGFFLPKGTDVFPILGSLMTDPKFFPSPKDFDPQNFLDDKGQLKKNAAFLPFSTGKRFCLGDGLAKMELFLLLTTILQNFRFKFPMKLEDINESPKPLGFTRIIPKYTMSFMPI

Usually AC50 stands for the concentration giving half of the maximal activity seen. On to `CCOCN(C(=O)CCl)c1c(C)cccc1CC`, for which the outcome in assay [1] and in assay [2] was inactive. Besides, the AC50 in assay [3] was 15.9 µM (active).
As for `Oc1ccc(Cl)cc1Cc1ccccc1`, the AC50 in [1] was 27.2 µM (active) [middle of 7 runs]; in [2] it was 31.7 µM (active) [middle of 7 runs]; in assay [3], 29.4 µM (active) [middle of 7 runs]; in assay [4], 3.11 µM (active) and 2.49 µM (active); in assay [6] it was 7.66 µM (active) [middle of 6 runs]; in [8], 6.87 µM (active). Further, the AC50 in assay [9] was 10 µM (active); in assay [10], 6.54 µM (active) [middle of 7 runs]; in assay [12], 5.61 µM (active). The compound was called inactive in assay [4], in assay [5], in assay [7] and in [11].
For the compound `CNC(=O)CSP(=S)(OC)OC`, the result in assay [1], in assay [2], in assay [3], in assay [4] and in [9] was inactive. Besides, the AC50 in assay [13] is 4.5 µM (active).
Take `O=C(O)CCCOc1ccc(Cl)cc1Cl`: the result in [1], in assay [2], in assay [3] and in [4] was inactive.
`COP(=S)(OC)Oc1ccc(SC)c(C)c1`: the outcome in [1], in assay [2] and in assay [3] was inactive. In addition, the AC50 in assay [6] is 8.76 µM (active); in assay [7], 2.76 µM (active); in assay [14], 1.06 µM (active); in assay [10] it was 5.54 µM (active); in assay [12] it was 5.64 µM (active).
For the compound `COC(=O)c1ccccc1CS(=O)(=O)NC(=O)Nc1nc(OC)cc(OC)n1`, the outcome in assay [1], in assay [2] and in assay [3] was inactive.
As for `O=[N+]([O-])c1c(Cl)c(Cl)c(Cl)c(Cl)c1Cl`, the outcome in [1], in assay [2], in assay [3], in assay [4] and in assay [5] was inactive.
With `COP(=O)(OC)OC=C(Cl)Cl`, the outcome in [1], in [2], in [3] and in assay [4] was inactive.
For the compound `N#Cc1c(Cl)c(Cl)c(Cl)c(C#N)c1Cl`, the concentration at half-maximal activity (AC50) in [1] is 1.4 µM (active); in assay [2], 1.74 µM (active); in assay [3], 2.27 µM (active); in assay [4], 192 nM (active); in assay [7] it was 0.406 µM (active); in assay [15], 213 nM (active). Moreover, in [11], the AC50 is 302 nM (active). Further, the outcome in [13] and in [16] was inactive.
In the case of `O=C1c2ccccc2C(=O)N1SC(Cl)(Cl)Cl`, the outcome in assay [1], in assay [2], in assay [3] and in assay [9] was inactive. For the same compound, the AC50 in [4] is 1010 nM (active); in assay [15], 245 nM (active).
